In the test the test system is HFF. In words: cell viability relative to DMSO control; higher = less cytotoxic. The settings on record: 1 µM; 72 h. On the procedure: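 Single-dose cytotoxicity screen of the MMV Pandemic Response Box at 1 uM on human foreskin fibroblasts (HFF), 72 h at 37 C. Viability measured by MTT (OD 550 nm) and normalised to the DMSO control (% survival).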

Molecules are shown by their SMILES.

In turn, `COc1ccc(NC(=O)c2cc3ccccn3n2)cc1` showed a cell viability of 62.2%.

Consider `NC[C@H]1O[C@H](O[C@H]2[C@H](O)[C@@H](O[C@H]3O[C@H](CO)[C@@H](O)[C@H](N)[C@H]3O)[C@H](N)C[C@@H]2N)[C@H](N)C[C@@H]1O`, for which the cell viability was 68.2%.

`NC(=S)N/N=C/c1ncccc1N`: the cell viability came out at 65.3%.

The molecule `O=S(=O)(Nc1cccc2cccnc12)c1ccccc1` showed a cell viability of 64.1%.

`NC(=O)C(c1ccccc1)(c1ccccc1)[C@H]1CCCN(CCc2ccc3c(c2)CCO3)C1` returned a cell viability of 64%.

In turn, `CCOc1ccc(/C=N/NC(=O)C2CC2c2ccc(C(C)(C)C)cc2)cc1OCC` (stereo unspecified) gave a cell viability of 57.3%.

With `CCC[C@@H]1C[C@@H](C(=O)N[C@@H]([C@H]2O[C@H](SC)[C@H](O)[C@@H](O)[C@H]2O)[C@H](C)Cl)N(C)C1`, the cell viability worked out at 66.8%.

In turn, `CCc1cc(CCC(=O)Nc2ccccc2O)c(O)nc1C` displayed a cell viability of 71.2%.

The molecule `CC(=O)NC[C@H]1CN(c2ccc(N3CCSCC3)c(F)c2)C(=O)O1` registered a cell viability of 67.2%.

`O=C(Nc1ccccc1)N(Cc1cc(Br)ccc1O)c1ccc(F)cc1` showed a cell viability of 67.1%.

Turning to `COc1cc(NS(=O)(=O)c2ccc(C)cc2)c2ncccc2c1`, the cell viability stood at 72.5%.

As for `O=C(NC1CCCc2c1[nH]c1ccc(Cl)cc21)c1ccccn1` (stereo unspecified), the cell viability was 67.4%.

Consider `N#CCN1C(=O)COc2cc(F)c(N3C(=O)c4ccccc4C3=O)cc21`, for which the cell viability is 63.5%.

In turn, `CC(C)/N=c1\cc2n(-c3ccc(Cl)cc3)c3ccccc3nc-2cc1Nc1ccc(Cl)cc1` displayed a cell viability of 72.6%.

On to `O=c1cc(Nc2ccc3ccccc3c2)[nH]c(=O)[nH]1`, for which the cell viability turned out to be 65.6%.

Turning to `CC[C@@H](CO)NCCN[C@@H](CC)CO`, the cell viability worked out at 76.1%.

Values taken from the supplement of paper PMC10941209.
